# Measured values taken from ChEMBL document CHEMBL3988442, “University of Dundee, Small-Polar-MMV Screening Library” (2021).
# Assays:
# [1] = target: AMP-activated protein kinase, AMPK (Homo sapiens) (UniProt P54646+O43741+P54619+Q9UGJ0+Q9Y478+Q13131+Q9UGI9); assay: AMP-dependent Kinase enzyme assay. An in vitro enzyme assay that detects ADP turnover that is directly proportional to AMPK activity. This uses naive AMPK that is activated during the assay with MK-8722; type: functional; design: scale not given: direction of the effect not stated beside the values; conditions: 30 µM
# [2] = target: T1, Arginase-2, mitochondrial (Homo sapiens) (UniProt P78540); assay: in vitro enzyme assay to detect the production of urea directly proportional to the activity of Arginase II; type: functional; design: scale not given: in the data most compounds retested in dose-response had high values; conditions: 30 µM
# T1 sequence (whole entry): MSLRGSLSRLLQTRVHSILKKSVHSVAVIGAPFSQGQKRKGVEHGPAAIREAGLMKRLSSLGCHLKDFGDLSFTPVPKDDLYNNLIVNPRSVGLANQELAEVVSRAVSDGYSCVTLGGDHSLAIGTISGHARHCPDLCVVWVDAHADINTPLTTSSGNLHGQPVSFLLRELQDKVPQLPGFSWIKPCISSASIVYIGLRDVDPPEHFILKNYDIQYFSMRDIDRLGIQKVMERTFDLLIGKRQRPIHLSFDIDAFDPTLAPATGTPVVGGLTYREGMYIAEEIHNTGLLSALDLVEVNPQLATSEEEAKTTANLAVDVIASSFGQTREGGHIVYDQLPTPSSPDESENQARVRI
compound,measurement,setting,value
CC(C)C(NC(=O)C1CC1)c1cc(O)nc(-c2cccnc2)n1 (centres undefined),Percent Effect,[1],6.3%
COCCN(C)C[C@@H]1CN(c2cc(C)nc3ccccc23)C[C@@H]1CO,Percent Effect,[1],-6.62%
CCOc1ccccc1CCC(=O)Nc1c(C)nn(C)c1C,Percent Effect,[1],8.9%
Cc1cc(NCCNc2cccnc2)nc(-c2ccccc2O)n1,Percent Effect,[1],19.9%
CNS(=O)(=O)CC(=O)N(C1CCCC1)C1CC1,Percent Effect,[1],-3.58%
CN(C)CC1(O)CCCN(C(=O)Cn2ccc3ccccc32)CC1 (centres undefined),Percent Effect,[1],-8.54%
CC(O)CN1CCN(Cc2coc(-c3ccccc3Cl)n2)CC1 (centres undefined),Percent Effect,[1],-13.3%
Cc1c(NC(=O)c2ncn[nH]2)cccc1C(=O)NC(C)(C)C,Percent Effect,[1],5.84%
O=S(=O)(NCC1(c2cccs2)CCOCC1)c1ccc2c(c1)OCCO2,Percent Effect,[1],-2.31%
CC(C)Cn1ncc(C(=O)O)c1C1CC1,Percent Effect,[1],5.05%
Cc1nc(CN2CCN(S(=O)(=O)N3CCOCC3)CC2)oc1C,Percent Effect,[1],-4.75%
NC(=O)c1csc(N2C[C@@H](CN3CCOCC3)[C@@H](CO)C2)n1,Percent Effect,[1],3.19%
CCOC(=O)C1(O)CCN(C(=O)Nc2ccc(CC)cc2)CC1,Percent Effect,[1],0.524%
CC(C)c1ocnc1C(=O)Nc1cccc(Cn2ccccc2=O)c1,Percent Effect,[1],8.27%
Cc1nnc(-c2cccc(C#N)c2)n1C1CCN(C2CC2)C1=O (centres undefined),Percent Effect,[1],-1.74%
CN(C(=O)c1ccccn1)c1nnc(C2CCOC2)s1 (centres undefined),Percent Effect,[1],9.22%
Cn1ccnc1-c1nc(N2CCCCC2)ncc1-c1ccccc1F,Percent Effect,[1],9.62%
CNC(=O)COC(=O)c1ccn(-c2ccc(Cl)c(Cl)c2)n1,Percent Effect,[1],1.87%
COc1cc(F)ccc1NC(=O)NCCNC(=O)OC(C)(C)C,Percent Effect,[1],-6.81%
Cc1ccc2[nH]c(CN(C)Cc3ccccc3C(=O)O)nc2c1,Percent Effect,[1],4.71%
COC(=O)NCC(=O)N1CCC(c2cc3ccccc3[nH]2)CC1,Percent Effect,[1],6.03%
CC(C)c1ccccc1OCCNC(=O)N1CCC(CC(N)=O)CC1,Percent Effect,[1],-3.47%
CCOC(=O)N1CCC(NC(=O)c2cccc(C3CCCNC3)c2)CC1 (centres undefined),Percent Effect,[1],7.59%
CNC(=O)C1CCN(c2ncnc3c2CCN(C(=O)C2CC2)C3)C1 (centres undefined),Percent Effect,[1],2.51%
Cc1ncsc1C(=O)N[C@@H](Cc1ccccc1)C(N)=O,Percent Effect,[1],8.09%
Cc1cccnc1NC(=O)c1ccc(F)c(S(=O)(=O)NC2CC2)c1,Percent Effect,[1],-4.18%
CC(=O)N1CCC(NC(=O)CN2CCCc3c(F)ccc(C)c32)CC1,Percent Effect,[1],3.84%
c1nn(C2CCCCC2)cc1-c1cncn1CCCN1CCCCC1,Percent Effect,[1],1.56%
CC(C(=O)NCc1ccc(F)cc1)N(C)CCN1CCOCC1 (centres undefined),Percent Effect,[1],2.87%
O=C(c1cc(C2CC2)nc2onc(-c3ccccc3)c12)N1CC(O)C1,Percent Effect,[1],2.65%
COc1ccccc1C(=O)NCCC(=O)Nc1c(C)nn(C)c1C,Percent Effect,[1],9.26%
Cn1cc(S(=O)(=O)NCCc2ccsc2)cn1,Percent Effect,[1],13.7%
CN(C)S(=O)(=O)N1CCCC(c2nccnc2-c2cccc(Cl)c2)C1 (centres undefined),Percent Effect,[1],16%
Cc1nc(CNC(=O)Nc2cc(F)ccc2N2CCN(C)CC2)no1,Percent Effect,[1],13.3%
CCNC(=O)CN(CC)C(=O)c1csc(Cc2ccccc2F)n1,Percent Effect,[1],4.98%
Cc1oc(-c2ccco2)nc1CN1CCc2cnc(C(C)C)nc2C1,Percent Effect,[1],-25.9%
CN(C)C(=O)Cn1cnc2c(Br)cccc2c1=O,Percent Effect,[1],-4.74%
O=C(Cn1ccc2ncccc2c1=O)N1CCSCC1,Percent Effect,[1],-4.34%
COc1ccc(Cl)cc1CN(CC(N)=O)C(C)C,Percent Effect,[1],-4.14%
COc1ccc2c(c1)CCCC2CC(=O)NCC(=O)O (centres undefined),Percent Effect,[1],3.73%
CC(NCc1cccc(NC(=O)C2CCCCC2)c1)c1cnn(C)c1 (centres undefined),Percent Effect,[1],4.61%
CCc1nnc(C(C)N2CCC(NC(=O)C3CCCCC3)CC2)o1 (centres undefined),Percent Effect,[1],2.87%
CCCN(CC(F)(F)F)S(=O)(=O)c1cc(C(N)=O)n(C)c1,Percent Effect,[1],-4.23%
CC(C)(C)NC(=O)c1cnc2n1CCCC2,Percent Effect,[1],0.336%
Cc1ccc(C2(O)CCN(C(=O)CCn3ccc(=O)[nH]c3=O)CC2)nc1,Percent Effect,[1],1.66%
CC(C)c1nc(CN(C)Cc2ncccc2C(=O)O)cs1,Percent Effect,[1],4.59%
Cc1cc(NC(=O)C2CCN(c3nnc(C)c(C)c3C#N)CC2)no1,Percent Effect,[1],-48.4%
O=C(Nc1ccc2c(c1)C(=O)NC2=O)c1cccs1,Percent Effect,[1],16.2%
COc1cc(N2CCN(Cc3ccsc3)C(CCO)C2)nc(N)n1 (centres undefined),Percent Effect,[1],-5.18%
CCn1cc(S(=O)(=O)NCc2ccnc(-n3ccnc3)c2)cn1,Percent Effect,[1],-0.563%
COCc1nn(Cc2ccc(Cl)s2)c(=O)o1,Percent Effect,[1],6.29%
Cn1cc(Cl)c(CN(Cc2ccsc2)CC2CCCO2)n1 (centres undefined),Percent Effect,[1],2.65%
CC(NC(=O)C1CCCCC1)c1cc(O)nc(-c2cccnc2)n1 (centres undefined),Percent Effect,[1],5.58%
COC(=O)c1ccc(N(C(=O)c2ccncc2)C(C)C)c(C)c1,Percent Effect,[1],-1.62%
O=C(CC1CC1)N1C[C@@H](O)[C@H](N2CCN(c3ccccc3)CC2)C1,Percent Effect,[1],-9.15%
CCN(CC)C(=O)CN1CCCC1C(=O)N(C)C (centres undefined),Percent Effect,[1],-2.41%
Cn1ncnc1NCc1ccccc1Cl,Percent Effect,[1],1.77%
COc1ccc(C2SC(C)=Nc3c2c(=O)[nH]n3C2CCCC2)cc1O (centres undefined),Percent Effect,[2],2.7%
COc1ccc2c(c1)OCC(CNC(=O)c1cc(C(C)C)on1)C2 (centres undefined),Percent Effect,[2],2.7%
CCOC(=O)Cn1cccc(S(=O)(=O)N2CCCC2)c1=O,Percent Effect,[2],-11.3%
COC(=O)CCNC(=O)c1cc(Br)c2c(c1)OCCO2,Percent Effect,[2],5.95%
Cc1ccc([C@@H]2CN(S(=O)(=O)N3CCC(C)CC3)C[C@H]2N(C)C)cc1,Percent Effect,[2],7.03%
CNC(=O)[C@H]1C[C@@H]2CN(C(=O)c3cccnc3)C[C@@H]2N1S(C)(=O)=O,Percent Effect,[2],5.95%
Cc1nnsc1C(=O)N1CCCC(c2nccn2Cc2cscn2)C1 (centres undefined),Percent Effect,[2],-2.7%
